Measurements reported in PubChem BioAssay (NCATS).
Inconclusive results are not listed. Activity calls are given as the source filed them. Calls follow the shape of the dose curve; as a rule, active = well fitted activation curve with a large enough effect; inconclusive = small, poorly fitted or top-dose-only effect; inactive = no such curve, though single readings can be large or run the other way.

molecular target: Rap guanine nucleotide exchange factor 3 (Homo sapiens) (UniProt O95398); experiment: Confirmatory qHTS for agonist of cAMP-regulated guanine nucleotide exchange factor 3 (EPAC1) (AID 1645881); details: EPAC1 Rap1B BODIPY-GDP exchange fluorescence; series mostly up to 154 µM;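 also: EPAC1 catalysed release of BODIPY-GDP from Rap1B seen as fluorescence loss; nearly all actives have a fitted effect of over 75% in size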
Sequence (O95398 whole entry, looked up): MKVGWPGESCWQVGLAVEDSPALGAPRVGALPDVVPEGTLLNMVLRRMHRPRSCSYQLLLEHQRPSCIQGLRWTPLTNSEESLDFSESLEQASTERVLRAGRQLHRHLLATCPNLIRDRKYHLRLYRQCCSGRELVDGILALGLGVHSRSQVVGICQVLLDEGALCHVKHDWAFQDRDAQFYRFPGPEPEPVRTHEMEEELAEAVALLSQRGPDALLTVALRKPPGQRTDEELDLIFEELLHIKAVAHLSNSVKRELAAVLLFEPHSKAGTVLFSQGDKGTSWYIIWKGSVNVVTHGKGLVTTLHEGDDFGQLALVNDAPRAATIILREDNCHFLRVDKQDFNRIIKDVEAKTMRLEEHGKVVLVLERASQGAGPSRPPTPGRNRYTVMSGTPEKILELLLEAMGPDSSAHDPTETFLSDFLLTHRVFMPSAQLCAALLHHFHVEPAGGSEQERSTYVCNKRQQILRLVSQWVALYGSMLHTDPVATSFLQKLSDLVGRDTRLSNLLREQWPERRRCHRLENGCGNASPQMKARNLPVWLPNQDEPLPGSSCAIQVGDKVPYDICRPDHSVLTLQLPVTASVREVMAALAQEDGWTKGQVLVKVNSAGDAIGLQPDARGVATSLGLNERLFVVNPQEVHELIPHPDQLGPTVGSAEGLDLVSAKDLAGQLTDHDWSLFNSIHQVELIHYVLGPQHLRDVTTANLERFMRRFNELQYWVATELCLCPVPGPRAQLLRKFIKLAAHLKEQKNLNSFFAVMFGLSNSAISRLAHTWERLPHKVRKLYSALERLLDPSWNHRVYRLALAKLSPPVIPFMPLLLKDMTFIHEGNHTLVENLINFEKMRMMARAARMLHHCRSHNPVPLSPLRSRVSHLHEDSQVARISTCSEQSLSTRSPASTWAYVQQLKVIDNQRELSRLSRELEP

Potency, inactive:
COCCCn1c(=O)/c(=C\c2ccccc2OC(C)C)s/c1=C(/C#N)C(=O)Nc1ccc(C(=O)O)cc1
COc1ccc(Cl)cc1NC(=O)CN(C)C(=O)c1cc(-c2ccncc2)nc2ccccc12
Cc1c(C)c2ccc(OCC(=O)Nc3ccc(S(N)(=O)=O)cc3)c(C)c2oc1=O
O=C(O)c1ccc(-c2nc(-c3ccc(Cl)cc3Cl)cs2)cc1
COc1ccccc1C(C(=O)c1ccccc1)c1ccc(O)cc1 (stereo not given)
CCOC(=O)c1cnc2ccc(C(=O)OC)cc2c1Nc1ccccc1CC
COc1ccc(CCNC(=O)CS(=O)(=O)Cc2nc(-c3ccc(C)cc3)oc2C)cc1OC
CC1=C(C(=O)Nc2ccccc2)C(c2ccc(Cl)cc2)n2c(s/c(=C/c3cccc(OCC(=O)O)c3)c2=O)=N1 (stereo not given)
COc1ccc(-n2c(NC(=O)c3ccco3)c(C#N)c3nc4ccccc4nc32)cc1
Cc1cccc([C@H]2[C@@H]3C=CCC[C@@H]3C(=O)N2Cc2ccccc2)c1
COc1ccc(C(=O)CSc2nnc(-c3ccco3)c(-c3ccco3)n2)cc1
O=S(=O)(NCC(c1cccnc1)N1CCN(c2ccccc2F)CC1)c1cccs1 (stereo not given)
CCN(CCCNC(=O)c1cc2cc3ccc(OC)cc3nc2s1)c1cccc(C)c1
Cn1cccc1C(=O)NC(=O)COC(=O)c1ccc(S(C)(=O)=O)c([N+](=O)[O-])c1
Cc1cccc(S(=O)(=O)Nc2ccc(S(=O)(=O)Nc3nccs3)cc2)c1
Cc1ccn2c(=O)nc(SCC(=O)Nc3ccc4c(c3)OCO4)nc2c1
COc1cccc(/C=C2\SC(=S)NC2=O)c1OS(=O)(=O)c1ccc(NC(C)=O)cc1
CCOc1ccc(S(=O)(=O)Nc2ccc(F)cc2)c(C)c1C
Cc1cccc(Nc2nnc(SC/C(O)=C(\C#N)c3nc4ccccc4[nH]3)s2)c1
O=C1C(Cl)=C(NCCc2ccccc2)C(=O)c2ccccc21
O=C(O)/C=C\C(=O)Nc1ccccc1C#Cc1ccc(Br)cc1
CCc1ccc(C(c2ccccc2)c2c(C)[nH]c3ccccc23)s1 (stereo not given)
Cc1cc(/C=C2\C(=N)N3N=C(c4ccco4)SC3=NC2=O)c(C)n1Cc1ccccc1
COc1cc(NC(=O)c2cccc([N+](=O)[O-])c2)ccc1NC(=O)c1ccco1
Cc1cccc(N2CCN(C(=O)c3[nH]c(C(F)(F)F)nc3-c3ccccc3)CC2)c1C
Cn1cnnc1SCC(=O)Nc1sc2c(c1C(N)=O)CCC2
CCCn1cc(SCC(=O)NCc2ccc3c(c2)OCO3)c2ccccc21
C=CCOC(=O)C1=C(C)NC(C)=C(C(=O)OCC=C)C1c1ccco1
N#CCCN(CCC#N)S(=O)(=O)c1ccc(C(=O)Nc2nnc(C3=COCCO3)o2)cc1
CCOc1cccc(CNc2ccc(O)cc2)c1OCc1ccc(Cl)cc1Cl
COc1ccccc1[C@]1(C)ON(c2ccccc2C(F)(F)F)C1=O
O=C1CSC(c2cccc(Cl)c2Cl)N1c1ccccn1 (stereo not given)
O=S(=O)(Nc1nc2ccc(Cl)cc2s1)c1cccs1
O=S(=O)(Nc1ccc(Cl)cc1NS(=O)(=O)c1ccccc1)c1ccccc1
Cc1cccc(Cn2c(COc3ccccc3)nc3ccccc32)c1
CCOc1ccc(C(=O)N2CC(=O)Nc3ccc(C)cc3C2c2ccc(F)cc2)cc1OCC (stereo not given)
O=C(Nc1cccc(F)c1)c1ccc(-c2cccnc2)c2ccoc12
Oc1c(C2=NCCNC(C(F)(F)F)=C2)ccc2ccccc12
Nc1ccc2ccc(O)cc2c1
O=C(CCCn1c(SCC(=O)c2ccc(O)c(O)c2)nc2ccccc2c1=O)NCC1CCCO1 (stereo not given)
